The whole screen tested about 290,000 compounds, of which about 1,000 (0.34%) were called active. What follows is part of a selection rich in actives, with near analogues and random picks from the rest. Unmarked numbers belong to inactive results. Cut-off read from the data, not from the text of the source: active = percent response above about 24% (passing the limit was not always enough); inactive = the rest.
What follows are compounds tested on MEKK2 (MAP3K2) mutant PB1 domain binding to MEK5, human (assay: MEK5 binding signal on mutant MEKK2 PB1, primary screen, biochemical, multiplex bead flow cytometry, Alexa488-MEK5 (AID 1530)). Details: at 10 µM, hits give high values.

Structure (SMILES)	percent response
O=C(CSc1nnc(SCc2ccc(Cl)cc2)s1)N/N=C/c1ccccc1Cl	20%
CCN1CCN(c2ccc(S(=O)(=O)N3CCCCC3)cc2NC(=O)Cc2c(Cl)cccc2Cl)CC1	24% (active)
CCCc1cc(=O)[nH]c(SCC(=O)N2C(C)CCCC2C)n1 (configuration not stated)	12%
Cc1ccc2c(c1)N(CC(=O)N(Cc1ccccn1)Cc1ccco1)C(=O)C(C(C)C)O2 (configuration not stated)	3%
Cc1ccc(S(=O)(=O)NCC(=O)N2CCOCCOCCOCCOCC2)cc1	-7%
CCOC(=O)CC1C(=O)NCCN1c1nc2c(C)cccn2c(=O)c1/C=C1\SC(=S)N(C(C)CC)C1=O (configuration not stated)	-23%
CCn1c(CNC(=O)c2cc(OC)c(OC)c(OC)c2)cc2cc(C)ccc21	-6%
CC1CCCC(C)N1C(=O)CSc1nnnn1C1CCCC1 (configuration not stated)	-3%
CC(C)OCCCNC(=O)C1CC(=O)N(C2CCCCCCC2)C1 (configuration not stated)	10%
CCOc1ccc(NC(=O)CCCCCN2C(=O)[C@@H]3Cc4ccccc4CN3C2=O)cc1	0%
Nc1nc(Nc2ccccc2)nc(NCCO)c1[N+](=O)[O-]	-1%
O=C(NNS(=O)(=O)c1ccc([N+](=O)[O-])cc1)C1CCCCC1	7%
CCCOc1ccc(CNC(=O)C2CCN(c3nn4c(=O)cc(C)nc4s3)CC2)cc1	11%
CCOc1cc(CN2CCN(C(=O)CC(C)C)CC2)ccc1OC	2%
CNC(C)C#Cc1ccc2sc3cc(OC)c(OC)cc3c(=O)c2c1 (configuration not stated)	13%
CC1CCN(CC(=O)Nc2nccs2)CC1	3%
CN(C)CCCNC(=S)NCc1ccc(Cl)cc1	13%
O=C(CC1SCCNC1=O)Nc1ccc(Cl)cc1 (configuration not stated)	-10%
COCCNC(=O)/C(C#N)=C/c1cccc(OCc2ccccc2)c1	2%

Structure (SMILES)	percent response
O=[N+]([O-])c1ccc2nc(-c3ccccn3)[nH]c2c1	-17%
Cc1ccc2c(C)c(C(=O)N(C)Cc3ccncn3)oc2c1C	0%
O=C(Nc1ccc(Cl)cn1)c1ccc2c(c1)OCCO2	-5%
CCC(=O)c1ccc(OCC(=O)Nc2ccc3nc(C)sc3c2)cc1	-22%
CC(C)CC(=O)N1CCN(Cc2ccccc2Br)CC1	24% (active)
COc1ccc(CCNC(=O)CSc2nnc3ccc(-c4ccncc4)nn23)cc1	146% (active)
NS(=O)(=O)c1ccc2nc(NC(=O)C3=COCCO3)sc2c1	-4%
Cc1ccc(C)c(OCCC(=O)OCC(=O)N2CCN(c3ccccc3)CC2)c1	-5%
COc1ccc(S(=O)(=O)/N=C2\C=C(NS(=O)(=O)c3ccccc3)C(=O)c3ccccc32)cc1	-2%
COc1ccc(-n2nc(C(=O)NCC(=O)N3CCCCCC3)c3ccccc3c2=O)cc1Cl	6%
CCc1nnc(NC(=O)CSCc2cc(=O)n3cc(C)sc3n2)s1	4%
Cc1noc(C)c1C(=O)NCCc1ccc(S(N)(=O)=O)cc1	2%
COc1ccc(-c2nnc(NC(=O)CS(=O)(=O)c3ccc(Cl)cc3)o2)c(OC)c1	2%
O=C(CCCN1C(=O)/C(=C\c2ccco2)SC1=S)Nc1cccc2ccccc12	-3%
c1ccc(Nc2nc(N3CCOCC3)c3ccccc3n2)cc1	38% (active)
c1ccc2c(CSCc3nc4ccccc4[nH]3)cccc2c1	1%
Cc1ccc2nc(-c3ccc(NC(=O)c4cccnc4)cc3)oc2c1	0%
COC(=O)Nc1ccc(S(=O)(=O)Nc2cc(OC)nc(OC)n2)cc1	7%
COCCCNC(=S)N1CCN(c2nc(-c3cccc(OC)c3)cs2)CC1	-4%

Structure (SMILES)	percent response
Cc1ccc(S(=O)(=O)NC(=O)N2CCCC(C)(C)C2)cc1	24% (active)
CCCC(=O)N1CCN(c2nnc(-c3ccc(C)cc3)c3ccccc23)CC1	0%
O=C(NC1CCCC1)C1CC(=O)N(c2ccc(F)cc2)C1 (configuration not stated)	0%
O=C(Nc1nc2ccc([N+](=O)[O-])cc2s1)c1ccc(S(=O)(=O)N2CCCc3ccccc32)cc1	-5%
Nc1ccc2nn(-c3ccc(Cl)cc3)nc2c1	-4%
CN1CCN(/N=C/c2ccc(-c3ccc([N+](=O)[O-])cc3)o2)CC1	-2%
Cc1cc(C)n(CC(O)COc2ccc(C(C)(C)C)cc2)n1 (configuration not stated)	-1%
Cc1ccc(C(NC(=O)N2CCCC2)C(Cl)(Cl)Cl)cc1F (configuration not stated)	-1%
Cc1ccc(S(=O)(=O)NC(=O)N2CCCN(Cc3ccc(F)cc3)CC2)cc1	-4%
CN(C)c1nc(Nc2ccc(Cl)c(Cl)c2)nc(N(C)C)n1	0%
CCn1cc(CN2CCC(C(=O)Nc3cccc(-c4cccc(Cl)c4)c3)CC2)c(C)n1	35% (active)
CN(C)CC(O)COc1ccc(C(C)(C)c2ccc(OCC(O)CN(C)C)cc2)cc1 (configuration not stated)	33% (active)
Cc1ccc2c(C)c(C(=O)N3CCN(c4ccncc4)CC3)oc2c1C	30% (active)
O=C(NCCCN1CCCCCC1)C1CC(=O)N(C2CCCC2)C1 (configuration not stated)	31% (active)
O=C(CN1CCN(C(=O)c2ccco2)CC1)Nc1ccc(Cl)c(C(F)(F)F)c1	24% (active)
Cc1cccc(CCNC(=O)Cn2ncc3c([nH]c4ccc(C)cc43)c2=O)c1	-4%
CCOc1ccccc1NC(=O)Cn1ncc2ccc([N+](=O)[O-])cc21	3%
COc1ccc(C2NC(=O)C(=O)/C2=C(\O)c2ccc(Cl)cc2)cc1OC (configuration not stated)	5%
Cc1ccc2c(c1)C1CN(C)CCC1N2C(=O)c1ccccc1NS(=O)(=O)c1ccc(F)cc1C (configuration not stated)	-2%

Source: PubChem BioAssay AID1530 (NMMLSC, 2009)
